Assay results: PubChem BioAssay (Tox21)
Results filed as inconclusive are left out. Activity calls are given as the source filed them. Unless noted, calls follow the shape of the dose curve; as a rule, active = well fitted curve in the direction sought with a large enough effect in the repeat runs; inconclusive = weak or mixed curves; inactive = no such curve, though single readings can be large; an effect the other way counts as inactive or inconclusive.

Columns and labels:
[1] = target: Aryl hydrocarbon receptor (Homo sapiens) (UniProt P35869); assay: qHTS assay to identify small molecule that activate the aryl hydrocarbon receptor (AhR) signaling pathway (AID 743085); also: nearly all actives have a fitted effect of over 15% in size; also: potency is read from the fitted curve at half-maximal effect;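 as to activation: HG2L7.5c1 human HepG2 liver cells with stably integrated DRE-driven firefly reporter; series mostly up to about 70 µM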
Method in brief: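 A multiplexed format paired cell viability (CellTiter-Fluor fluorescence) with AhR-dependent luciferase output (ONE-Glo luminescence) in the same wells of HepG2 DRE-luc cells after 24 h compound exposure at 37C.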

[2] = qHTS assay to identify small molecule that activate the aryl hydrocarbon receptor (AhR) signaling pathway - cell viability counter screen (AID 743086); also: nearly all actives have a fitted effect of over 45% in size; also: potency is read from the fitted curve at half-maximal effect
Method in brief: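 HepG2-AhR-luc (HG2L7.5c1) cells, 4000/well, were preincubated 5 h at 37C, exposed to compound in qHTS format for 24 hr at 37C, then given CellTiter-Fluor for 30 min; viability was read as fluorescence in the reporter wells.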

[3] = target: Peroxisome proliferator-activated receptor gamma (Homo sapiens) (UniProt P37231); assay: qHTS assay to identify small molecule agonists of the peroxisome proliferator-activated receptor gamma (PPARg) signaling pathway (AID 743094; active = well fitted activation curve with a large enough effect in the signal ratio in the repeat runs, not every such curve was filed as active; the % refers to the signal ratio; also: potency is read from the fitted curve at half-maximal effect)
Method in brief: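 Reporter activation was scored by fluorescence of cleaved LiveBLAzer B/G substrate (1 h, room temperature) in PPARg-bla HEK293H cells previously treated 17 h at 37C with DMSO-dissolved compounds.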

[4] = qHTS assay to identify small molecule antagonists of the peroxisome proliferator-activated receptor gamma (PPARg) signaling pathway - cell viability counter screen (AID 743194); also: nearly all actives have a fitted effect of over 55% in size; also: potency is read from the fitted curve at half-maximal effect
Method in brief: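 PPARg-UAS-bla HEK293H cells were plated, rested 5 h at 37 C, then treated with compounds plus rosiglitazone (50 nM final) for 17 h at 37 C; viability was then read by CellTiter-Glo luminescence after 30 min at room temperature.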

[5] = qHTS assay for small molecule agonists of the antioxidant response element (ARE) signaling pathway - cell viability counter screen (AID 743203; calls by dose curve; also: nearly all actives have a fitted effect of over 55% in size)
Method in brief: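 Viability counter screen: stably transfected ARE-bla HepG2 line, 16 hrs compound exposure at 37C/5% CO2, ATP-based CellTiter-Glo luminescence measured in the reporter wells.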

[6] = qHTS assay for small molecule activators of the heat shock response signaling pathway (AID 743210; active = well fitted activation curve with a large enough effect in the signal ratio in the repeat runs, with a control signal flat, not every such curve was filed as active; the % refers to the signal ratio; also: series mostly up to about 63 µM)
Method in brief: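 Heat shock element–beta-lactamase HeLa reporter cells; qHTS with compounds for 5 h at 37 C; detection by FRET substrate fluorescence after 2.5 h at RT.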

[7] = qHTS assay to identify small molecule agonists of the peroxisome proliferator-activated receptor delta (PPARd) signaling pathway - cell viability counter screen (AID 743211); also: nearly all actives have a fitted effect of over 55% in size; also: potency is read from the fitted curve at half-maximal effect
Method in brief: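 Tox21 library compounds, delivered in DMSO, were incubated 17 h with PPARd-bla HEK293H cells; cytotoxicity was taken from CellTiter-Glo luminescence read 30 min after reagent addition.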

[8] = target: Peroxisome proliferator-activated receptor delta (Homo sapiens) (UniProt Q03181); assay: qHTS assay to identify small molecule agonists of the peroxisome proliferator-activated receptor delta (PPARd) signaling pathway (AID 743212; calls by dose curve; also: potency is read from the fitted curve at half-maximal effect)
Method in brief: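 Beta-lactamase reporter read by fluorescence (LiveBLAzer B/G FRET, 2 h, room temperature). Test agents, in DMSO, incubated at 37 C with PPARd-bla HEK293H cells.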

[9] = qHTS assay to identify small molecule antagonists of the peroxisome proliferator-activated receptor delta (PPARd) signaling pathway - cell viability counter screen (AID 743213); also: nearly all actives have a fitted effect of over 50% in size; also: potency is read from the fitted curve at half-maximal effect
Method in brief: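 Cytotoxicity counter screen: CellTiter-Glo luminescence read 30 min after addition, in the same wells as the reporter assay. There, PPARd UAS-bla HEK293H cells (3000/well) were treated 17 h at 37 C with compound and 300 nM L165041.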

[10] = target: Peroxisome proliferator-activated receptor delta (Homo sapiens) (UniProt Q03181); assay: qHTS assay to identify small molecule antagonists of the peroxisome proliferator-activated receptor delta (PPARd) signaling pathway (AID 743215; active = well fitted inhibition curve with a large enough effect in the signal ratio in the repeat runs, not every such curve was filed as active; the % refers to the signal ratio;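 also: cells stimulated with agonist L165041 at 300 nM final during compound exposure; series mostly up to about 62 µM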)
Method in brief: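 Plated HEK293H PPARd-bla cells rested 5 h at 37 C and 5% CO2. Compound, then agonist L165041 at 300 nM final, was added; 17 h at 37 C followed. Substrate loading, 2 h room temperature, fluorescence measured.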

[11] = target: Bile acid receptor (Homo sapiens) (UniProt Q96RI1); assay: qHTS assay to identify small molecule antagonists of the farnesoid-X-receptor (FXR) signaling pathway (AID 743217; active = well fitted inhibition curve with a large enough effect in the signal ratio in the repeat runs, not every such curve was filed as active; the % refers to the signal ratio; also: potency is read from the fitted curve at half-maximal effect)
Method in brief: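 Screen of the Tox21 10K library in quantitative HTS format using FXR-UAS-bla HEK 293T reporter cells. Agonist chenodeoxycholic acid, 50 uM final, added with compounds; 16 h incubation at 37 °C; beta-lactamase FRET fluorescence measured.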

[12] = qHTS assay to identify small molecule agonists of the farnesoid-X-receptor (FXR) signaling pathway - cell viability counter screen (AID 743218); also: nearly all actives have a fitted effect of over 45% in size; also: potency is read from the fitted curve at half-maximal effect
Method in brief: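 Viability of FXR-bla HEK 293T cells is measured by ATP-based CellTiter-Glo luminescence following 16 h compound treatment at 37 C and a prior 2 h room-temperature beta-lactamase substrate step.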

[13] = qHTS assay to identify small molecule antagonists of the farnesoid-X-receptor (FXR) signaling pathway - cell viability counter screen (AID 743221; active = well fitted cell-killing curve with a large enough effect in the repeat runs, not every such curve was filed as active; also: nearly all actives have a fitted effect of over 50% in size; also: potency is read from the fitted curve at half-maximal effect)
Method in brief: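 Cytotoxicity is taken from ATP luminescence (CellTiter-Glo, 30 min, room temperature) in FXR-bla HEK 293T cells previously incubated 16 h at 37 C with compound and chenodeoxycholic acid at 50 uM final.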

[14] = qHTS assay for small molecule activators of the heat shock response signaling pathway - cell viability counter screen (AID 743209); also: nearly all actives have a fitted effect of over 50% in size
Method in brief: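 Viability of HSE-bla HeLa cells is measured with CellTiter-Glo in the wells already used for the reporter read. Compound exposure lasts 5 h at 37 C, and luminescence is read after 30 min at room temperature.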

[15] = qHTS assay to identify small molecule agonists of the vitamin D receptor (VDR) signaling pathway - cell viability counter screen (AID 743224); also: series mostly up to about 63 µM; nearly all actives have a fitted effect of over 50% in size
Method in brief: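 Compounds were pin-transferred onto VDR-bla cells plated 4 h earlier; following 16 h incubation at 37C, cell viability was quantified by CellTiter-Glo luminescence after 30 min at room temperature.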

[16] = qHTS assay for small molecule agonists of the antioxidant response element (ARE) signaling pathway (AID 743202; active = well fitted activation curve with a large enough effect in the signal ratio in the repeat runs, not every such curve was filed as active; the % refers to the signal ratio; also: potency is read from the fitted curve at half-maximal effect)
Method in brief: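 Following a 16 h, 37 C exposure of reporter HepG2 cells (ARE-driven beta-lactamase, 2,000 cells/well) to compounds, FRET substrate was applied for 2 h at room temperature and fluorescence intensity recorded.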

[17] = target: Vitamin D3 receptor (Homo sapiens) (UniProt P11473); assay: qHTS assay to identify small molecule agonists of the vitamin D receptor (VDR) signaling pathway (AID 743222; calls by dose curve)
Method in brief: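 Fluorescence from cleaved LiveBLAzer B/G FRET substrate served as readout. VDR-bla cells had been treated 16 h at 37C with test compounds in DMSO, following a 4 h settling period, and substrate was loaded for 2 h at RT.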

[18] = target: Peroxisome proliferator-activated receptor gamma (Homo sapiens) (UniProt P37231); assay: qHTS assay to identify small molecule antagonists of the peroxisome proliferator-activated receptor gamma (PPARg) signaling pathway (AID 743191; calls by dose curve; also: series mostly up to about 63 µM; nearly all actives have a fitted effect of over 30% in size)
Method in brief: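 GeneBLAzer PPARg UAS-bla HEK293H cells carrying a UAS-driven beta-lactamase reporter were plated at 3000 cells/well, preincubated 5 h at 37C, then given compound for 17 h at 37C; LiveBLAzer B/G FRET substrate was read after 1 h at room temperature.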

[19] = target: Bile acid receptor (Homo sapiens) (UniProt Q96RI1); assay: qHTS assay to identify small molecule agonists of the farnesoid-X-receptor (FXR) signaling pathway (AID 743220; active = well fitted activation curve with a large enough effect in the signal ratio in the repeat runs, not every such curve was filed as active; the % refers to the signal ratio)
Method in brief: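 FXR-UAS-bla HEK 293T cells carrying a UAS-driven beta-lactamase reporter were plated for 5 h at 37C/5% CO2, then exposed to DMSO-dissolved Tox21 10K compounds for 16 h at 37C. A LiveBLAzer B/G FRET substrate was loaded for 2 h at room temperature before fluorescence reading.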

[20] = target: Vitamin D3 receptor (Homo sapiens) (UniProt P11473); assay: qHTS assay to identify small molecule antagonists of the vitamin D receptor (VDR) signaling pathway (AID 743223; active = well fitted inhibition curve with a large enough effect in the signal ratio in the repeat runs, not every such curve was filed as active; the % refers to the signal ratio)
Method in brief: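 Quantitative HTS in VDR-bla reporter cells stimulated with 1alpha,25-dihydroxyvitamin D3, 3 nM final. Compound exposure 16 h, 37C, 5% CO2. Read-out: beta-lactamase FRET substrate fluorescence, 2 h RT.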

Measured: Potency

Chain of Vitamin D3 receptor (Homo sapiens) (P11473 whole entry, looked up): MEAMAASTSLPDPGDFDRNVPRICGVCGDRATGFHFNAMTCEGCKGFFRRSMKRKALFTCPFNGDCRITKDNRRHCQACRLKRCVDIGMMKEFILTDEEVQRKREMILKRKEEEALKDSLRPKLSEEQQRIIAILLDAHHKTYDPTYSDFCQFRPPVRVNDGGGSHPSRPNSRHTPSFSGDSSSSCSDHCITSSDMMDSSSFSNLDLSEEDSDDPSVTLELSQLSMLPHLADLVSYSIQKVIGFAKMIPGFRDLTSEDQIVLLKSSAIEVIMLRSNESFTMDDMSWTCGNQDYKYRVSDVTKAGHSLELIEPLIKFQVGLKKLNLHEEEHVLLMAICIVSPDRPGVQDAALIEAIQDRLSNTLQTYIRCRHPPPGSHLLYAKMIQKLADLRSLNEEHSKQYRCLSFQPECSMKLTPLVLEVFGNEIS
Chain of Peroxisome proliferator-activated receptor delta (Homo sapiens) (Q03181 whole entry, looked up): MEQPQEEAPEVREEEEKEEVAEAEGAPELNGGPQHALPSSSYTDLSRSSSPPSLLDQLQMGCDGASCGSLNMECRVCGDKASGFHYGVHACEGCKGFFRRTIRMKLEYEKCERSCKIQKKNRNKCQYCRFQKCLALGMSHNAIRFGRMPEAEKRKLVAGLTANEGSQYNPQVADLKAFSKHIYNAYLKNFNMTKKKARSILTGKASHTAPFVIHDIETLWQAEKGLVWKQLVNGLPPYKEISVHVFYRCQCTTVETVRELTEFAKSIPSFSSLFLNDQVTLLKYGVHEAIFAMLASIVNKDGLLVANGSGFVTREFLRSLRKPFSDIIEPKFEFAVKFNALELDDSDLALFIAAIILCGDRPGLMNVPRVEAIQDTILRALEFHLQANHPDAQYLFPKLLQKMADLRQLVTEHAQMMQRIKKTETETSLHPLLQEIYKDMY
Chain of Peroxisome proliferator-activated receptor gamma (Homo sapiens) (P37231 whole entry, looked up): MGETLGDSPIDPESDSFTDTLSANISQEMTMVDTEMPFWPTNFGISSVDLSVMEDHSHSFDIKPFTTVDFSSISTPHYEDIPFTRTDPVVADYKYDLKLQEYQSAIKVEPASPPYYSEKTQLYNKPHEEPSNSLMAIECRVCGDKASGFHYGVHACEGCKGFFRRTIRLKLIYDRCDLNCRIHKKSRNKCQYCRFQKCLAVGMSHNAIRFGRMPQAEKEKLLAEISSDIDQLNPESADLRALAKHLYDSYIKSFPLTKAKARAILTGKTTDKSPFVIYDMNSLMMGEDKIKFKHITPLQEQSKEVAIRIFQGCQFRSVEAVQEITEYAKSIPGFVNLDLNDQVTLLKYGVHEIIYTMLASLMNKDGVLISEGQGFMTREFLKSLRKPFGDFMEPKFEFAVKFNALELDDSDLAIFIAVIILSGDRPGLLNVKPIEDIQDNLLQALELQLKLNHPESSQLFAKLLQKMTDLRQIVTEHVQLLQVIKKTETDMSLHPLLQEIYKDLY
Chain of Bile acid receptor (Homo sapiens) (Q96RI1 whole entry, looked up): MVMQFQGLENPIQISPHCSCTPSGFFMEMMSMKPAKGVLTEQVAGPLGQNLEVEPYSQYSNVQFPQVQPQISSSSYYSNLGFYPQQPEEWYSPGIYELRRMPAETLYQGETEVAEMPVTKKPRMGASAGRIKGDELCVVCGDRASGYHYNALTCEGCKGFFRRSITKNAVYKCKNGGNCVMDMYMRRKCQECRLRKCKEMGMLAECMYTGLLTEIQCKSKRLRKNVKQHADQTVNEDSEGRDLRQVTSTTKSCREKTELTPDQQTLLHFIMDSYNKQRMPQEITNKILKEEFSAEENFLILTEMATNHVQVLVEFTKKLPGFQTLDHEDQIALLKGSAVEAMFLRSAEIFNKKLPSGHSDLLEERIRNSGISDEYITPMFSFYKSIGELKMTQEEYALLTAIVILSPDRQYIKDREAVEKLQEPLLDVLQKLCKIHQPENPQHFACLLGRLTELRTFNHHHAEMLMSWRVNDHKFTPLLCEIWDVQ
Chain of Aryl hydrocarbon receptor (Homo sapiens) (P35869 whole entry, looked up): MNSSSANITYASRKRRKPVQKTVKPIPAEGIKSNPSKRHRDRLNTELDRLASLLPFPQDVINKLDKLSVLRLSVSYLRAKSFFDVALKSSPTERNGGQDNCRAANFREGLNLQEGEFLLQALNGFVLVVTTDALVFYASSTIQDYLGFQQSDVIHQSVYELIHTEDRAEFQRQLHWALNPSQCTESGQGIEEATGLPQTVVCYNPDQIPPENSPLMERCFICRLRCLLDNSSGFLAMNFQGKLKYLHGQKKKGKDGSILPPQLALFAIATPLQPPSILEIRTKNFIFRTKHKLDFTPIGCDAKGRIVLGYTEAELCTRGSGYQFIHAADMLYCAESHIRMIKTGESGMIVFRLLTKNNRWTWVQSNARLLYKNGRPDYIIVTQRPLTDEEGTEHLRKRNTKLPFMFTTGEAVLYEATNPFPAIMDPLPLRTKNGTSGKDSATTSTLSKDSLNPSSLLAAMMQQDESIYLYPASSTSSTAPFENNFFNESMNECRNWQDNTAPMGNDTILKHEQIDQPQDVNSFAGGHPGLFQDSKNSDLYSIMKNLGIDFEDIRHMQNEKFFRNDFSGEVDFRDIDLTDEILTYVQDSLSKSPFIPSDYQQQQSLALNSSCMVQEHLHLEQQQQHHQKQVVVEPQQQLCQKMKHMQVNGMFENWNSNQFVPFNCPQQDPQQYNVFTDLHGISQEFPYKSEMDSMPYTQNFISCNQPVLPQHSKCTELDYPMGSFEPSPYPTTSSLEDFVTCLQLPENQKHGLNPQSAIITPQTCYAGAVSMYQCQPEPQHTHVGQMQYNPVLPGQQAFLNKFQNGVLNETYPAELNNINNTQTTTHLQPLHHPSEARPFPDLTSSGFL

CO/N=C1\CN(c2nc3c(cc2F)c(=O)c(C(=O)O)cn3C2CC2)CC1CN (configuration not stated)
inactive: [1] | [2] | [3] | [4] | [5] | [6] | [7] | [8] | [9] | [10] | [11] | [12] | [13]

CCc1nn(CCCN2CCN(c3cccc(Cl)c3)CC2)c(=O)n1CCOc1ccccc1
inactive: [1] | [3] | [4] | [14] | [6] | [9] | [10] | [12] | [13] | [15]
active: [2] 23.7 µM

CC(=O)OCC(=O)[C@@]12OC(C)(C)O[C@@H]1C[C@H]1[C@@H]3C[C@H](F)C4=CC(=O)C=C[C@]4(C)[C@@]3(F)[C@@H](O)C[C@@]12C
inactive: [1] | [2] | [3] | [4] | [16] | [5] | [14] | [6] | [7] | [8] | [9] | [10] | [12] | [13] | [17] | [15]

O=S(=O)(c1ccccc1)c1ccc(Cl)cc1
inactive: [1] | [2] | [3] | [18] | [5] | [14] | [6] | [7] | [8] | [9] | [12] | [13] | [17]

CCCCC(CC)COC(=O)COc1ccc(Cl)cc1C (configuration not stated)
inactive: [1] | [2] | [3] | [4] | [16] | [5] | [14] | [6] | [7] | [8] | [9] | [12] | [19] | [13] | [17] | [20]

CC[C@@H]([C@H](C)O)n1ncn(-c2ccc(N3CCN(c4ccc(OC[C@@H]5CO[C@@](Cn6cncn6)(c6ccc(F)cc6F)C5)cc4)CC3)cc2)c1=O
inactive: [1] | [2] | [3] | [6] | [17] | [15]
active: [4] 29.8 µM | [16] 10.6 µM | [7] 29.8 µM | [9] 23.7 µM | [12] 29.8 µM | [13] 29.8 µM

CC(=O)OCC(=O)[C@H]1CC[C@H]2[C@@H]3CCC4=CC(=O)CC[C@]4(C)[C@H]3CC[C@]12C
inactive: [1] | [2] | [3] | [4] | [6] | [7] | [8] | [9] | [12] | [19] | [13] | [17] | [20]

CCCCCCCCCCCCCCCCBr
inactive: [1] | [2] | [3] | [18] | [16] | [5] | [14] | [6] | [7] | [8] | [9] | [10] | [12] | [13] | [17] | [20] | [15]

C1COCO1
inactive: [1] | [2] | [3] | [18] | [16] | [14] | [6] | [7] | [8] | [9] | [12] | [13] | [17] | [15]

CC(Cl)C(Cl)Cl (configuration not stated)
inactive: [1] | [2] | [3] | [4] | [16] | [5] | [14] | [6] | [7] | [8] | [9] | [12] | [13] | [17] | [20] | [15]

COc1ccc(C(=O)c2cccc(O)c2)c(OC)c1
inactive: [2] | [3] | [4] | [5] | [14] | [6] | [7] | [9] | [12] | [13] | [17] | [20] | [15]
active: [1] 17.2 µM

N#C[C@@H]1C[C@@H]2C[C@@H]2N1C(=O)[C@@H](N)C12CC3CC(CC(O)(C3)C1)C2
inactive: [1] | [2] | [3] | [4] | [16] | [5] | [6] | [7] | [11] | [12] | [19] | [13] | [17]

NCC1CCCC(CN)C1 (configuration not stated)
inactive: [1] | [2] | [3] | [4] | [16] | [5] | [14] | [6] | [7] | [8] | [9] | [11] | [12] | [13] | [17] | [15]

CC(=O)Oc1ccc2c(c1)CC[C@@H]1[C@@H]2CC[C@]2(C)[C@@H](O)CC[C@@H]12
active: [11] 29.8 µM
inactive: [1] | [2] | [3] | [4] | [14] | [6] | [7] | [8] | [9] | [10] | [12] | [19] | [13] | [17] | [20] | [15]

C=CC(C)(O)CCCC(C)CCCC(C)CCCC(C)C (configuration not stated)
inactive: [1] | [2] | [3] | [4] | [16] | [5] | [14] | [6] | [7] | [8] | [9] | [10] | [12] | [13] | [17] | [15]

CC(C)(O)c1ccccc1CC[C@@H](SCC1(CC(=O)O)CC1)c1cccc(/C=C/c2ccc3ccc(Cl)cc3n2)c1
active: [1] 23.7 µM
inactive: [2] | [3] | [5] | [14] | [6] | [7] | [8] | [9] | [10] | [12] | [19] | [13] | [17]

CCCc1c(OCCCOc2ccc(OCC(=O)O)cc2)ccc(C(C)=O)c1O
inactive: [1] | [2] | [4] | [16] | [5] | [6] | [13] | [20] | [15]
active: [3] 0.275 µM | [8] 0.011 µM

Cc1nc2ccccc2s1
inactive: [1] | [2] | [3] | [4] | [16] | [5] | [14] | [7] | [8] | [9] | [10] | [12] | [13] | [17] | [15]
